According to PubChem BioAssay (Tox21):
Values without a mark were called inactive. Results filed as inconclusive are left out. Where a call stands in place of a potency, no number is given. Active and inactive are the calls of the source. Calls come from the whole dose curve; as a rule, active = well fitted curve in the direction sought with a large enough effect in the repeat runs; inconclusive = weak or mixed curves; inactive = no such curve, though single readings can be large; an effect the other way counts as inactive or inconclusive.

What was measured:
[1] = A CellTox Green Cytotoxicity Assay to monitor cytotoxicity in HEK293 cells - 24 hour (AID 1224875); note: nearly all actives have a fitted effect of over 45% in size; note: potency is the fitted concentration of half-maximal effect
Method in brief: (§1)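 Cells (HEK293, 600/well) and dye reagent are dispensed together. After 5 h at 37 C, 23 nL compound is pinned in. Plates stay at 37 C for 40 h with fluorescence read at 0h, 8h, 16h, 24h, 32h and 40h.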

[2] = A CellTox Green Cytotoxicity Assay to monitor cytotoxicity in HepG2 cells - 16 hour (AID 1224876); note: nearly all actives have a fitted effect of over 45% in size; note: potency is the fitted concentration of half-maximal effect
Method in brief: (§2)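 Cells and non-lytic dye reagent are dispensed together (600 HepG2 cells/well) and incubated 5 h before DMSO compound transfer. Kinetic fluorescence is then recorded in the same wells during 40 h at 37 C.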

[3] = qHTS RealTime-Glo MT Cell Viability Assay in HepG2 cells - 32 hour (AID 1224877); note: nearly all actives have a fitted effect of over 55% in size; note: potency is the fitted concentration of half-maximal effect
Method in brief: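 Cells + NanoLuc/prosubstrate dispensed (600 cells/well) → 5 h at 37 C/5% CO2 → compounds in DMSO transferred → 40 h incubation at 37 C, luminescence read at 0, 8, 16, 24, 32, 40 h.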

[4] = A CellTox Green Cytotoxicity Assay to monitor cytotoxicity in HepG2 cells - 24 hour (AID 1224878); note: nearly all actives have a fitted effect of over 45% in size; note: potency is the fitted concentration of half-maximal effect
Method in brief: as §2

[5] = qHTS RealTime-Glo MT Cell Viability Assay in HEK293 cells - 0 hour (AID 1224880); note: top concentration of the series differs between compounds; nearly all actives have a fitted effect of over 45% in size
Method in brief: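 Real-time viability in HEK293: signal arises when living cells convert a prosubstrate for NanoLuc in the medium, so luminescence tracks viable cell number. Compound (23 nL, DMSO) added 5 h post-seeding; kinetic reads at 0–40 h, 37 C.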

[6] = A CellTox Green Cytotoxicity Assay to monitor cytotoxicity in HEK293 cells - 32 hour (AID 1224881); note: nearly all actives have a fitted effect of over 40% in size; note: potency is the fitted concentration of half-maximal effect
Method in brief: as §1

[7] = A CellTox Green Cytotoxicity Assay to monitor cytotoxicity in HepG2 cells - 0 hour (AID 1224882); note: nearly all actives have a fitted effect of over 35% in size; note: potency is the fitted concentration of half-maximal effect
Method in brief: as §2

[8] = A CellTox Green Cytotoxicity Assay to monitor cytotoxicity in HepG2 cells - 32 hour (AID 1224883); note: nearly all actives have a fitted effect of over 50% in size; note: potency is the fitted concentration of half-maximal effect
Method in brief: as §2

[9] = A CellTox Green Cytotoxicity Assay to monitor cytotoxicity in HEK293 cells - 8 hour (AID 1224884); note: nearly all actives have a fitted effect of over 35% in size; note: potency is the fitted concentration of half-maximal effect
Method in brief: as §1

[10] = A CellTox Green Cytotoxicity Assay to monitor cytotoxicity in HepG2 cells - 40 hour (AID 1224879); note: nearly all actives have a fitted effect of over 40% in size; note: potency is the fitted concentration of half-maximal effect
Method in brief: as §2

SMILES	Potency [1]	Potency [2]	Potency [3]	Potency [4]	Potency [5]	Potency [6]	Potency [7]	Potency [8]	Potency [9]	Potency [10]
O=C1OC(=O)c2cc(-c3ccc4c(c3)C(=O)OC4=O)ccc21	inactive	inactive	inactive	inactive	inactive	inactive	inactive	inactive	inactive	–
COc1cc(/C=C/C(=O)CC(=O)/C=C/c2ccc(O)c(OC)c2)ccc1O	43.9 µM (active)	49.3 µM (active)	–	49.3 µM (active)	–	39.2 µM (active)	43.9 µM (active)	49.3 µM (active)	49.3 µM (active)	19.6 µM (active)
NCc1cccc(C2CCN(C(=O)c3ccc(C#Cc4ccccc4F)o3)CC2)c1	49 µM (active)	38.9 µM (active)	–	38.9 µM (active)	inactive	49 µM (active)	inactive	43.6 µM (active)	–	43.6 µM (active)
Cc1ccc(S(=O)(=O)C(I)I)cc1	34.7 µM (active)	54.9 µM (active)	11 µM (active)	49 µM (active)	–	24.5 µM (active)	inactive	43.6 µM (active)	49 µM (active)	–
CC(C)C(=O)C(C)C	inactive	inactive	inactive	inactive	inactive	inactive	inactive	inactive	inactive	–
O=C(N[C@H](CO)[C@H](O)c1ccc([N+](=O)[O-])cc1)C(Cl)Cl	inactive	inactive	inactive	inactive	–	inactive	inactive	inactive	inactive	inactive
N#Cc1ccc(C/C(=N/NC(=O)Nc2ccc(OC(F)(F)F)cc2)c2cccc(C(F)(F)F)c2)cc1	inactive	inactive	–	inactive	inactive	inactive	inactive	inactive	inactive	inactive
CN(C/C=C/c1ccccc1)Cc1cccc2ccccc12	19 µM (active)	23.9 µM (active)	–	23.9 µM (active)	inactive	19 µM (active)	19 µM (active)	23.9 µM (active)	19 µM (active)	21.3 µM (active)
CCn1c2ccccc2c2ccccc21	inactive	inactive	inactive	inactive	inactive	inactive	inactive	inactive	inactive	–
Cc1ccc2n[nH]nc2c1	inactive	inactive	inactive	inactive	–	inactive	inactive	inactive	inactive	–
c1ccc(-c2ccccc2-c2ccccc2)cc1	inactive	inactive	inactive	inactive	inactive	inactive	inactive	inactive	inactive	–
C=CCc1cc(S(=O)(=O)c2ccc(O)c(CC=C)c2)ccc1O	inactive	inactive	–	inactive	–	inactive	inactive	inactive	inactive	inactive
c1ccc2cc3c4ccccc4c4ccccc4c3cc2c1	inactive	inactive	inactive	–	inactive	–	inactive	13.9 µM (active)	inactive	13.9 µM (active)
NC(=O)c1ccccc1Cl	inactive	inactive	inactive	inactive	–	inactive	inactive	inactive	inactive	–
CCCOC(=O)c1ccc(O)cc1	inactive	inactive	inactive	inactive	inactive	inactive	inactive	inactive	inactive	–
Cc1ccc2nc(-c3ccc(N)cc3)sc2c1S(=O)(=O)O	inactive	inactive	inactive	inactive	inactive	inactive	inactive	inactive	inactive	–
Nc1cccnc1N	inactive	inactive	inactive	inactive	–	inactive	inactive	inactive	inactive	–
CCN(CC)c1ccc(N=Nc2ccccc2)cc1	inactive	inactive	inactive	inactive	–	inactive	inactive	inactive	inactive	–
C=CC(=O)O[C@H]1C[C@@H]2CC[C@@]1(C)C2(C)C	inactive	inactive	inactive	inactive	inactive	–	inactive	inactive	inactive	–
C=Cc1ccncc1	inactive	inactive	inactive	inactive	–	inactive	inactive	inactive	inactive	inactive
O=C1CCC/C=C\CCCCCCCCCC1	inactive	inactive	inactive	–	inactive	–	inactive	–	inactive	–
O=C1CCCCCCCCCCCCCC1	43.6 µM (active)	inactive	inactive	–	–	43.6 µM (active)	inactive	–	–	–
CCCCC/C=C\C=C\C(=O)OCC	inactive	inactive	–	22.8 µM (active)	inactive	–	inactive	25.6 µM (active)	inactive	36.1 µM (active)
CCOC(=O)C1=NN(c2ccc(Cl)cc2Cl)C(C)(C(=O)OCC)C1 (stereo unspecified)	inactive	inactive	inactive	inactive	inactive	inactive	inactive	inactive	inactive	–
CCCC(C)C=O (stereo unspecified)	inactive	inactive	inactive	inactive	inactive	inactive	inactive	inactive	inactive	–
c1ccc(C[P+](c2ccccc2)(c2ccccc2)c2ccccc2)cc1	inactive	inactive	inactive	–	inactive	–	inactive	21.9 µM (active)	inactive	19.5 µM (active)

SMILES	Potency [1]	Potency [2]	Potency [3]	Potency [4]	Potency [5]	Potency [6]	Potency [7]	Potency [8]	Potency [9]	Potency [10]
[Cl][Eu]([Cl])[Cl]	inactive	inactive	inactive	inactive	–	inactive	inactive	inactive	inactive	inactive
SC1CCCCC1	inactive	inactive	inactive	inactive	–	inactive	inactive	inactive	inactive	–
Oc1ccc(Cl)cc1C1CCCC1	54.9 µM (active)	54.9 µM (active)	inactive	54.9 µM (active)	inactive	49 µM (active)	inactive	54.9 µM (active)	–	–
Cc1cc(Br)ccc1NC(=O)CCl	inactive	inactive	43.6 µM (active)	–	inactive	–	inactive	–	inactive	–
O=C(Nc1ccc([N+](=O)[O-])cc1)Nc1ccc([N+](=O)[O-])cc1 (tested in a mixture with another compound)	inactive	inactive	inactive	–	–	inactive	inactive	21.3 µM (active)	inactive	21.3 µM (active)
CC(Cc1ccc(O)c(O)c1)C(C)Cc1ccc(O)c(O)c1 (stereo unspecified)	inactive	49 µM (active)	49 µM (active)	49 µM (active)	inactive	inactive	inactive	43.6 µM (active)	inactive	–
Oc1ccc2c(c1)CCC2	inactive	–	inactive	inactive	–	inactive	inactive	inactive	inactive	inactive
O=C(CCN1CCC(c2ccccc2)C1)c1ccc2c(c1)OCCO2 (stereo unspecified)	inactive	inactive	–	–	inactive	–	inactive	26.8 µM (active)	inactive	26.8 µM (active)
O=c1cc[nH]cc1	inactive	–	inactive	inactive	inactive	inactive	inactive	inactive	inactive	inactive
C=C1C(CCl)(CCl)C2(Cl)C(Cl)C(Cl)C1(Cl)C2(Cl)Cl (stereo unspecified)	54.3 µM (active)	inactive	–	–	inactive	48.4 µM (active)	inactive	–	–	–
CO[Si](OC)(c1ccccc1)c1ccccc1	inactive	–	inactive	inactive	inactive	inactive	inactive	inactive	inactive	inactive
Cc1ccc(N=Nc2c(O)ccc3ccccc23)c(C)c1	inactive	–	inactive	inactive	–	inactive	inactive	inactive	inactive	inactive
C/C=C/C(=O)C1=C(C)C=CCC1(C)C	inactive	–	inactive	inactive	inactive	inactive	inactive	inactive	inactive	inactive
O=C1OC2(c3ccccc31)c1ccc(O)c(Br)c1Oc1c2ccc(O)c1Br	6.92 µM (active)	–	inactive	–	–	–	–	–	–	–
O=C1OC(O)C(C(Cl)Cl)=C1Cl (stereo unspecified)	inactive	inactive	–	–	–	inactive	inactive	45 µM (active)	inactive	–
CC(=O)CC(N)=O	inactive	–	inactive	inactive	–	inactive	inactive	inactive	inactive	inactive
CCC1(C)C(=O)N(Cl)C(=O)N1Cl (stereo unspecified)	inactive	–	inactive	inactive	inactive	inactive	inactive	inactive	inactive	inactive
CCCCCCCCCCCC(=O)Cl	inactive	–	inactive	inactive	inactive	inactive	inactive	inactive	–	inactive
c1ccc(-c2ccc(C(c3ccccc3)n3ccnc3)cc2)cc1 (stereo unspecified)	inactive	–	inactive	inactive	inactive	inactive	inactive	inactive	inactive	inactive
C=CC(=O)OCC(Br)CBr (stereo unspecified)	inactive	–	inactive	inactive	–	inactive	inactive	inactive	inactive	inactive
CCC(C)(C)c1ccc(CC(C)CN2C[C@@H](C)O[C@@H](C)C2)cc1 (stereo partly specified)	23.9 µM (active)	–	inactive	21.3 µM (active)	inactive	23.9 µM (active)	inactive	21.3 µM (active)	–	23.9 µM (active)
O=C(NCc1ncc(C(F)(F)F)cc1Cl)c1c(Cl)cccc1Cl	inactive	–	inactive	inactive	–	inactive	inactive	21.9 µM (active)	inactive	17.4 µM (active)
CC(=O)[C@]1(O)Cc2c(O)c3c(c(O)c2[C@@H](O[C@H]2C[C@H](N)[C@H](O)[C@H](C)O2)C1)C(=O)c1ccccc1C3=O	inactive	21.3 µM (active)	–	23.9 µM (active)	inactive	inactive	–	23.9 µM (active)	–	–
C[C@H]1O[C@@H](O[C@H]2CC[C@@]3(C)[C@H](CC[C@@H]4[C@@H]3C[C@@H](O)[C@]3(C)[C@@H](C5=CC(=O)OC5)CC[C@]43O)C2)C[C@H](O)[C@@H]1O[C@H]1C[C@H](O)[C@H](O[C@H]2C[C@H](O)[C@H](O[C@@H]3O[C@H](CO)[C@@H](O)[C@H](O)[C@H]3O)[C@@H](C)O2)[C@@H](C)O1	inactive	–	inactive	inactive	–	inactive	inactive	inactive	inactive	inactive
CCC(=O)OC/C=C(\C)CCC=C(C)C	inactive	–	inactive	inactive	inactive	inactive	inactive	inactive	inactive	inactive
CCSCC	inactive	–	inactive	inactive	inactive	inactive	inactive	inactive	inactive	inactive
